# Source: PubChem BioAssay AID1377 (University of Pittsburgh Molecular Library Screening Center, 2008)
# The campaign covered roughly 220,000 compounds. About 830 (0.38%) were called active.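 The calls were made as follows: active = activation, scaled between plate controls, above about 75% (limit read from the data); inactive = activation under that limit.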 Many of the other results were omitted from the sample, so actives are more common in it than they were.
# Assay: inhibitors of zVAD-triggered necroptosis, primary screen, L929 cells (AID 1377);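 also: 0% = zVAD with DMSO and 100% = DMSO alone without zVAD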
# Details: ATP luminescence, 24 h, at 10 µM, with zVAD 60 µM, stronger effect = higher value
row,SMILES,viability rescue
1,CC1C2Cn3c(nc4ccccc43)C1N(C)O2 (stereo not given),0.4% (inactive)
2,CCCC[N+]1(C)C2CC(OC(=O)C(CO)c3ccccc3)CC1C1OC12 (stereo not given),-0.33% (inactive)
3,COC(=O)N1C(c2ccccc2)C1c1ccccc1 (stereo not given),83.8% (active)
4,COC(=O)C(c1ccccc1)N1CCCCCC1 (stereo not given),0.41% (inactive)
5,CN1CCN(/N=C/c2c[nH]c3ccccc23)CC1,-0.46% (inactive)
